Screen size: about 69,000 compounds; about 8,600 (12%) showed an effect of 50% or more. The entries come from a sample that favours strong results as a whole.

The test relates to Plasmodium berghei. Put plainly: Screen against P. berghei liver stage (PbLuc), transformed with Luciferase, at 10uM. It is filed as functional, HepG2. Conditions: tested at 10 uM.
For the compound `CN(C)c1ncc(C2Nc3ccccc3C3=NCCCN32)cn1` (configuration not stated), the INHIBITION is recorded as 9.93%.
For `O=C(CSc1ccc(F)cc1F)NS(=O)(=O)c1ccc2c(c1)OCCO2` the value was -16.45%; for `N#Cc1ccc(NCc2cccc(OCC3CCCO3)c2)nc1` (configuration not stated), 53.8%.
For `O=C1CCC(=O)c2oc3ccccc3c2N1` the value was -23%.
In the case of `CC(C)CNc1nccc(-c2cnc3sc(Cl)cn3c2=O)n1`, the INHIBITION is recorded as 2.6%.
Consider `CC(C)CNC(=O)C1=NOC2(CCN(Cc3ccoc3)C2)C1` (configuration not stated), for which the INHIBITION is listed as -4.26%.
`CC(C)c1nnc(NC(=O)Cc2ccc(F)cc2)[nH]1`: the INHIBITION is 51.1%.
Take `c1ccc(COC[C@@H]2CCC[C@@]23CNCCO3)nc1`: the INHIBITION is reported as 72%.
The value for `O=C(NC1CCCC1)[C@H]1C[C@H]2OCC[C@H]2N(Cc2ccoc2)C1` was -1.55%.
The value for `O=C(c1ccc2nccnc2c1)N1CCN(CCO)[C@@H]2CS(=O)(=O)C[C@@H]21` was 41.5%; that for `c1ccc(C2CN(C3CC3)CC3(CCN(Cc4cscn4)CC3)C2)cc1` (configuration not stated) was 70.1%; that for `COCC(=O)N1CCC2(CC1)CN(c1cncnc1)C(=O)CO2` was 24.1%.
For `Cc1nn(C)c(N2CCOCC2)c1CNCc1ccc(C(C)O)cc1` (configuration not stated) the value was 43.2%; for `O=C(O)c1cc2c(nc1NCC1CC1)CCN(C1CCOC1)CC2` (configuration not stated), 29.8%.
For `Cc1ccoc1C(=O)NC1CCN(Cc2ccccc2C#N)CC1`, the INHIBITION is -9.37%.
The value for `NC(=O)c1ccc(NC(=O)c2ccncc2Cl)cn1` was 13.8%.
For `CC(=O)N1CCC2(CCCN2Cc2cnn(C)c2)CC1` the value was -26%; for `CC(C)OCc1ncn2c1CN(Cc1ccc(F)cc1)CCC2`, 9.67%; for `Fc1ccc(N2CCN(CCCc3cn[nH]c3)CC2)cc1`, 31.6%.
For `CN(Cc1ccco1)c1ccc(C(=O)NCCCc2ccccn2)cn1` the value was 58.2%; for `COCCOCC1CCN(C(=O)c2ccc3[nH]cnc3c2)C1` (configuration not stated), -24.9%; for `c1csc(CN2C[C@@H]3OCCN(CC4CCCO4)[C@@H]3C2)c1` (some centres not stated), -21.5%.
For the compound `Cc1ccc(-c2cc(CNc3ncnc4c3CCNCC4)no2)cc1`, the INHIBITION is reported as 93.1%.
For `CCN1CCN(C(=O)c2ccc3c(c2)CCCN3)[C@H]2CS(=O)(=O)C[C@H]21` the value was 33.2%.
For `CC(=O)Nc1nc(C(=O)NC(C)c2ccc(F)cc2)cs1` (configuration not stated) the value was -45.2%; for `Cc1ccccc1C(C(=O)NCc1nc(-c2ncccn2)no1)N(C)C` (configuration not stated), -24.9%.
For `CC(C)COCCNC(=O)NC1CCCN(c2cnn(C)c2)C1` (configuration not stated) the value was -49.3%; for `Cc1cs/c(=N/C(=O)c2csc(NCC(C)C)n2)[nH]1`, 90.8%.
For the compound `O=C(NCC1CCS(=O)(=O)C1)N(Cc1ccco1)C1CC1` (configuration not stated), the INHIBITION was found to be 38.2%.
For `Cc1nc(C)c(C(=O)NCCNc2ncccc2C(F)(F)F)s1` the value was -36.3%.
Regarding `Cc1cc(C)c(CNC(=O)NCCNc2cnccn2)c(=O)[nH]1`, the INHIBITION worked out at 73%.
The value for `CN(C)c1cc(C2CCCN(S(=O)(=O)c3cn[nH]c3)C2)ccn1` (configuration not stated) was 85.7%.
`CCSCCC(C)N(C)C(=O)c1ccc2nncn2c1` (configuration not stated): the INHIBITION is 34.7%.
`CCC1CN(CC(=O)NCc2ccco2)CCO1` (configuration not stated): the INHIBITION was found to be 36.6%.
The value for `COCCN1CCC(CNC(=O)C2(c3ccc(F)cc3)CCC2)CC1` was 8.64%.
For `CC(CNC(=O)c1c[nH]nn1)Oc1cccc(Br)c1` (configuration not stated) the value was -15%; for `CCCC12CN3CC(CCC)(CN(C1)C3c1[nH]c(=O)[nH]c(=O)c1C)C2=O` (configuration not stated), 17.1%; for `O=C(c1cscn1)N1CCCC2(CCN2Cc2cccc(F)c2)C1` (configuration not stated), 64.7%.
For the compound `O=C(Nc1ccccc1)[C@H]1C[C@H]2CN(Cc3cccnc3)C[C@@H]1O2`, the INHIBITION is 59%.
The value for `CCN(Cc1ccccc1)C(=O)c1cc(C2CCCN2C)ccn1` (configuration not stated) was -31%.
The value for `Cn1cc(C2CCCN2C(=O)c2cnc(-c3cccs3)s2)cn1` (configuration not stated) was 37.7%; that for `c1nc(CN2CCCC(Cc3ccc(NC4CCCC4)nn3)C2)c[nH]1` (configuration not stated) was 13.7%.
As for `CCc1ccc2c(c1)C(CCNC(=O)CCc1ccsc1)C(=O)N2` (configuration not stated), the INHIBITION worked out at 26.7%.
For the compound `CS(=O)(=O)NC1CCN(C(=O)c2coc(CN3CCOCC3)c2)CC1`, the INHIBITION is 34.9%.
`CCC(C)C(=O)N(CC(=O)OC)c1cccc(C)n1` (configuration not stated): the INHIBITION was found to be 10.6%.
As for `COCCN1C(=O)[C@@H]2CC[C@H]1CN(C(=O)CCc1n[nH]c(C)c1C)C2`, the INHIBITION is given as 34.9%.
Turning to `Cc1cccc(C(=O)NCc2ccc(N3CCCCC3)nc2)n1`, the INHIBITION was 8.48%.

Values taken from ChEMBL document CHEMBL4513216, “Probing the Open Global Health Chemical Diversity Library for Multistage-Active Starting Points for Next-Generation Antimalarials” (ACS Infect Dis, 2020).
